Experimental data reported in PubChem BioAssay (EPA / NIEHS).
Records with an inconclusive call do not appear. Calls of active or inactive are those of the source. Rule for the calls, unless noted: active = hit-call score of the fitted dose curve at least 0.9, where 1 is the maximum; inactive = score below 0.9.

Assays:
[1] = BSK_3C_uPAR: BioMAP Diversity Plus: 3C Assay for Urokinase-type plasminogen activator receptor (uPAR) Biomarker Activity (AID 2282998); settings: BioMAP 3C HUVEC, uPAR biomarker ELISA; actives raise or lower the signal
How it was run: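 A multiplexed primary-cell system built on human umbilical vein endothelium was used, with chemical present for 24 h before reading. Cell-surface uPAR was detected by ELISA; signal change in either direction counted against DMSO.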

[2] = BSK_3C_VCAM1: BioMAP Diversity Plus: 3C Assay for Vascular cell adhesion molecule 1 (VCAM1) Biomarker Activity (AID 2282999); settings: BioMAP 3C HUVEC, VCAM1 ELISA, cytokine-stimulated; actives raise or lower the signal
How it was run: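 Activity fitted in both directions relative to DMSO, with ELISA measurement of the surface marker on primary HUVEC (3C) at 24 h post-treatment; parallel SRB staining (0.1% SRB, TCA-fixed, 560 nm) flagged overt cytotoxicity.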

[3] = BSK_4H_Eotaxin3: BioMAP Diversity Plus: 4H Assay for Eotaxin 3 Biomarker Activity (AID 2283000); settings: primary human endothelial cells (HUVEC); actives raise or lower the signal
How it was run: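 Eotaxin-3 (CCL26) levels were measured by ELISA in HUVEC primary cultures 24 h post-dosing. Gain or loss of signal was fitted in both directions, with DMSO serving as baseline and negative control.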

[4] = target: human Peroxisome Proliferator-activated Receptor alpha (PPARa), PPARA (gene 5465) (UniProt Q07869); test: ATG_PPARa_TRANS: Attagene TRANS-FACTORIAL HepG2 Assay for human Peroxisome Proliferator-activated Receptor alpha (PPARa) (AID 2283001; active = hit-call score of the fitted dose curve at least 0.9, where 1 is the maximum)
human Peroxisome Proliferator-activated Receptor alpha (PPARa), PPARA (gene 5465), sequence (Q07869 whole entry, looked up, the tested form may be a part): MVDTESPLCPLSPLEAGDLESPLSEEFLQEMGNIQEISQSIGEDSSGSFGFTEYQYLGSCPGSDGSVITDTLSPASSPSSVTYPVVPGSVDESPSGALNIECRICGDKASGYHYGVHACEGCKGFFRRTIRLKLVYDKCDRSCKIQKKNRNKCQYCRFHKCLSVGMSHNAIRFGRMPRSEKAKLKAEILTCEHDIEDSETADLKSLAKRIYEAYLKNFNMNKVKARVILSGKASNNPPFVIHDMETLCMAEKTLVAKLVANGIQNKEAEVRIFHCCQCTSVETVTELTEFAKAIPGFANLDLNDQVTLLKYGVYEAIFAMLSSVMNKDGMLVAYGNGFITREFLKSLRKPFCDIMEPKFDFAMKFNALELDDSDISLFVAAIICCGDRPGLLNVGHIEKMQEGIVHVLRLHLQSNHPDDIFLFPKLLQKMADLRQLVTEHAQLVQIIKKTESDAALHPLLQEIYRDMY
How it was run: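 Reporter transcripts quantified by RT-PCR plus capillary electrophoresis after 24 h treatment, fitted upward relative to DMSO. Cells: human HepG2 transiently carrying multiple GAL4-UAS reporter units driven by NR-Gal4 chimeras.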

[5] = read-out: Intercellular Adhesion Molecule 1 (ICAM1), ICAM1 (gene 3383); test: BSK_3C_ICAM1: BioMAP Diversity Plus: 3C Assay for Intercellular Adhesion Molecule 1 (ICAM1) Biomarker Activity (AID 2283003); settings: primary human endothelial cells (HUVEC); actives raise or lower the signal
How it was run: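 Chemicals are dosed onto primary human umbilical vein endothelium (3C system). After 24 h, ICAM-1 is measured by ELISA, and responses are fitted bidirectionally relative to DMSO.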

[6] = target: human Retinoic Acid Receptor beta (RARb), RARB (gene 5915) (UniProt P10826); test: ATG_RARb_TRANS: Attagene TRANS-FACTORIAL HepG2 Assay for human Retinoic Acid Receptor beta (AID 2283004; active = hit-call score of the fitted dose curve at least 0.9, where 1 is the maximum)
human Retinoic Acid Receptor beta (RARb), RARB (gene 5915), sequence (P10826 whole entry, looked up, the tested form may be a part): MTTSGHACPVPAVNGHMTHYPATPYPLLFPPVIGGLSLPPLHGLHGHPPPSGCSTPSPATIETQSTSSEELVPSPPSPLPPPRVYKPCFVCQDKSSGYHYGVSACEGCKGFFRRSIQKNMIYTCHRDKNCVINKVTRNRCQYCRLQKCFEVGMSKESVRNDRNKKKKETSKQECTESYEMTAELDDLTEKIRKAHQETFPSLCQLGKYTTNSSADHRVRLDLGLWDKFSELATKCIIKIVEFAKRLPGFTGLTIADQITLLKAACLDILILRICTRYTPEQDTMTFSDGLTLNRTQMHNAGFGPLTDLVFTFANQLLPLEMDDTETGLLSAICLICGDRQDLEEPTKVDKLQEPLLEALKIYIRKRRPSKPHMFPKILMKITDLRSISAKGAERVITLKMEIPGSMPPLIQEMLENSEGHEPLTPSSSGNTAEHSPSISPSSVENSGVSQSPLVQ
How it was run: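 HepG2 cells were transiently transfected with GAL4-UAS reporter units that report activity of exogenous chimeric NR-Gal4 proteins, then exposed to compound for 24 h. Reporter mRNA was quantified by RT-PCR with capillary electrophoresis fluorescence, as gain of signal over DMSO.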

[7] = target: Retinoic acid receptor alpha (Homo sapiens) (UniProt P10276); test: ATG_RARa_TRANS: Attagene TRANS-FACTORIAL HepG2 Assay for human Retinoic Acid Receptor alpha (RARa) (AID 2283005; active = hit-call score of the fitted dose curve at least 0.9, where 1 is the maximum;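 for AC50: potency for increased reporter signal meaning RARa activation over DMSO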)
Retinoic acid receptor alpha (Homo sapiens), sequence (P10276 whole entry, looked up, the tested form may be a part): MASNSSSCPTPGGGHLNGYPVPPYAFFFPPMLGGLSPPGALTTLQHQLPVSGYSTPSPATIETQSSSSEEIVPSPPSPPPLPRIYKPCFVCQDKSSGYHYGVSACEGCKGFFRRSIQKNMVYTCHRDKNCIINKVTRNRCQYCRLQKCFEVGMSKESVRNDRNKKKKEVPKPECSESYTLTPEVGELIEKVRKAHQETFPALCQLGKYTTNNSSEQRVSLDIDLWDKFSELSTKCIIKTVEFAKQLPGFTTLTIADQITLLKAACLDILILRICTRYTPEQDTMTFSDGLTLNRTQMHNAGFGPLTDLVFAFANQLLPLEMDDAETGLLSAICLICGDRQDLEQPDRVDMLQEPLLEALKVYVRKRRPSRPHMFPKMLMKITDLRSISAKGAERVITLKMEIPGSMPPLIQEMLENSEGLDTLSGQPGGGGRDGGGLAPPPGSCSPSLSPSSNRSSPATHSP
How it was run: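 Reporter transcripts, measured by RT-PCR with fluorescent labeling and capillary electrophoresis after 24 h dosing, reflect activity of an exogenous human RARa–GAL4 fusion in transiently transfected HepG2. Fitted for increase relative to DMSO.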

[8] = BSK_3C_Proliferation: Cell Proliferation Assessment in the BioMAP Diversity Plus: 3C Assay (AID 2283006); settings: primary human endothelial cells (HUVEC);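 for AC50: potency may reflect either rise or fall in cell number versus DMSO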
How it was run: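 Cells (human umbilical vein endothelial, sub-confluent) receive test chemical; after 48 h they are fixed in 10% trichloroacetic acid, stained with 0.1% SRB and read at 560 nm. Activity is referenced to DMSO, fitting increases and decreases.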

[9] = target: Peroxisome proliferator-activated receptor gamma (Homo sapiens) (UniProt P37231); test: ATG_PPARg_TRANS: Attagene TRANS-FACTORIAL HepG2 Assay for human Peroxisome Proliferator-activated Receptor-gamma (PPARg) (AID 2283007; active = hit-call score of the fitted dose curve at least 0.9, where 1 is the maximum)
Peroxisome proliferator-activated receptor gamma (Homo sapiens), sequence (P37231 whole entry, looked up, the tested form may be a part): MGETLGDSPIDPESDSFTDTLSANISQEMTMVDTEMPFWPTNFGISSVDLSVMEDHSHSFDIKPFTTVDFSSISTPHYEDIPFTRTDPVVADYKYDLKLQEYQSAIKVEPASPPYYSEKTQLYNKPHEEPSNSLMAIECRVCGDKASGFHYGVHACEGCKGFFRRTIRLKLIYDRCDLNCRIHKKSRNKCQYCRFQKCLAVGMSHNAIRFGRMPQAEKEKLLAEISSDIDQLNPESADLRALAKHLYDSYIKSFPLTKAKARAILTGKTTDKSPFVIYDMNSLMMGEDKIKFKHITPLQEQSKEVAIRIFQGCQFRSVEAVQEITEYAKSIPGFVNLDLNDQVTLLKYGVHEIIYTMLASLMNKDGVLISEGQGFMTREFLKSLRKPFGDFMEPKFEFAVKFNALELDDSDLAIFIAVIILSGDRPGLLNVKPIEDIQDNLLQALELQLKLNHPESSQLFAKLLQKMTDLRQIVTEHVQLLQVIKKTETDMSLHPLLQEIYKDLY
How it was run: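 Chimeric NR-Gal4 transactivation is measured in transiently transfected HepG2 cells by reporter mRNA induction at 24 h. Detection uses RT-PCR with fluorescent labelling and capillary electrophoresis; DMSO defines baseline.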

[10] = target: Nuclear receptor subfamily 1 group I member 2 (Homo sapiens) (UniProt O75469); test: ATG_PXR_TRANS: Attagene TRANS-FACTORIAL HepG2 Assay for human Pregnane X Receptor (PXR) (AID 2283008; active = hit-call score of the fitted dose curve at least 0.9, where 1 is the maximum)
Nuclear receptor subfamily 1 group I member 2 (Homo sapiens), sequence (O75469 whole entry, looked up, the tested form may be a part): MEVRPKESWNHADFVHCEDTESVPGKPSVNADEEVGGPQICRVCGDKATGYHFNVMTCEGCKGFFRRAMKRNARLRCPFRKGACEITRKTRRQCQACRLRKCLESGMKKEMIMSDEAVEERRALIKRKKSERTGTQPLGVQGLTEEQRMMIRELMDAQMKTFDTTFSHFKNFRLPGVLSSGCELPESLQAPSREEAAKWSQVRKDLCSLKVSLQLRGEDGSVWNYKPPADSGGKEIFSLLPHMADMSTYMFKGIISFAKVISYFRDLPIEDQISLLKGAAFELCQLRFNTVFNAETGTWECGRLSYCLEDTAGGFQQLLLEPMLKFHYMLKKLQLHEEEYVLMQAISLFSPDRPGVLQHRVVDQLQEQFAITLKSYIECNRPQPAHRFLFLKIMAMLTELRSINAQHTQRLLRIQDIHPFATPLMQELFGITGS
How it was run: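 Transient HepG2 transfectants carrying multiplexed reporter transcription units; PXR activity read through a Gal4 chimera. 24 h exposure. RT-PCR/CE fluorescence; upward curve fit referenced to DMSO.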

[11] = target: human Retinoic Acid Receptor gamma (RARg), RARG (gene 5916) (UniProt P13631); test: ATG_RARg_TRANS: Attagene TRANS-FACTORIAL HepG2 Assay for human Retinoic Acid Receptor gamma (RARg) (AID 2283009; active = hit-call score of the fitted dose curve at least 0.9, where 1 is the maximum)
human Retinoic Acid Receptor gamma (RARg), RARG (gene 5916), sequence (P13631 whole entry, looked up, the tested form may be a part): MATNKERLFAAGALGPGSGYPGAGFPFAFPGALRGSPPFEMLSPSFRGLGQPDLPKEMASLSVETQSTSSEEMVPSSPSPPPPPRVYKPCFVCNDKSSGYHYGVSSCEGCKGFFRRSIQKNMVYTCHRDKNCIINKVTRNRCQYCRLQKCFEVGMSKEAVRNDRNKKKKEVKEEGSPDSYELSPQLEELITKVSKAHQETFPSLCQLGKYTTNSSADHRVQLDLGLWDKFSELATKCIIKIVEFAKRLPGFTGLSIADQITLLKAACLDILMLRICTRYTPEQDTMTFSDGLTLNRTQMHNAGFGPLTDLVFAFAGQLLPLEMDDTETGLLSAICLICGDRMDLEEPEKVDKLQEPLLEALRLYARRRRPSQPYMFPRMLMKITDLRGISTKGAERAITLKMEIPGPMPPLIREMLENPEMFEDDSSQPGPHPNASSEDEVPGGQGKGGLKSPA
How it was run: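 TRANS format measured activity of exogenous NR-GAL4 fusion (RARg) in transfected HepG2 liver cells after 24 h dosing. Induced reporter RNA was detected by RT-PCR/capillary electrophoresis fluorescence, analysed in the positive direction against DMSO.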

[12] = target: Retinoic acid receptor RXR-alpha (Homo sapiens) (UniProt P19793); test: ATG_RXRa_TRANS: Attagene TRANS-FACTORIAL HepG2 Assay for human Retinoid X Receptor alpha (RXRa) (AID 2283012; active = hit-call score of the fitted dose curve at least 0.9, where 1 is the maximum)
How it was run: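 Measures exogenous chimeric NR-GAL4 activity in transfected HepG2 liver cells after 24 h of dosing. Induced reporter mRNA was detected by RT-PCR with capillary electrophoresis, and gain of signal was analysed against DMSO.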

[13] = target: human Retinoid X Receptor beta (RXRb), RXRB (gene 6257) (UniProt P28702); test: ATG_RXRb_TRANS: Attagene TRANS-FACTORIAL HepG2 Assay for human Retinoid X Receptor beta (RXRb) (AID 2283013; active = hit-call score of the fitted dose curve at least 0.9, where 1 is the maximum)
human Retinoid X Receptor beta (RXRb), RXRB (gene 6257), sequence (P28702 whole entry, looked up, the tested form may be a part): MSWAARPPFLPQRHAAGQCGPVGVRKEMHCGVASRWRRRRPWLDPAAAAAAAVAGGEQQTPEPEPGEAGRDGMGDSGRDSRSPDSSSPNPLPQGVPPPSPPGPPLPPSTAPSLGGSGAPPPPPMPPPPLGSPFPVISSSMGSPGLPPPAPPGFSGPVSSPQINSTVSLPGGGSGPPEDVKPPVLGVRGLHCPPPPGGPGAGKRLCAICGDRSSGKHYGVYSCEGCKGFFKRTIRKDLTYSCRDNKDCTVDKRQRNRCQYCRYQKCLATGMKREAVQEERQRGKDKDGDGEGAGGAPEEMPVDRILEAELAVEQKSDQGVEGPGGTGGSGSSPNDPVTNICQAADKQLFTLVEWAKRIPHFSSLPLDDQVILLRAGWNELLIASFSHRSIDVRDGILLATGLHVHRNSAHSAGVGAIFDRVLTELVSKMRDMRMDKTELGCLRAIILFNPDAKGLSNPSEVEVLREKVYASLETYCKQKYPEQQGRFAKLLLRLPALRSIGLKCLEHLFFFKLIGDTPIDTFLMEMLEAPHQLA
How it was run: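 Chimeric receptor-Gal4 activity was assessed in transiently transfected human HepG2 cells after 24 h exposure. Transcripts from GAL4-UAS reporters were quantified by fluorescent RT-PCR and capillary electrophoresis, with DMSO as negative control and baseline.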

[14] = read-out: E-selectin (Homo sapiens) (UniProt P16581); test: BSK_3C_Eselectin: BioMAP Diversity Plus: 3C Assay for Eselectin Biomarker Activity (AID 2283015); settings: primary human endothelial cells (HUVEC); actives raise or lower the signal
How it was run: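 Primary human umbilical vein endothelial cells (3C system), read 24 h after compound addition; E-selectin measured by ELISA. Bidirectional curve fitting against DMSO baseline; cytotoxicity by parallel SRB total-protein staining.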

[15] = read-out: Interleukin-1 alpha (IL1a), IL1A (gene 3552); test: BSK_BE3C_IL1a: BioMAP Diversity Plus: BE3C Assay for Interleukin-1 alpha (IL1a) Biomarker Activity (AID 2283016); settings: primary human bronchial epithelial cells; actives raise or lower the signal
How it was run: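 Signal from IL-1a ELISA, taken 24 h after chemical dosing of human bronchial epithelial cells, is compared with DMSO as baseline using bidirectional curve fitting.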

[16] = read-out: Monocyte Chemoattractant Protein-1 (MCP1), CCL2 (gene 6347); test: BSK_3C_MCP1: BioMAP Diversity Plus: 3C Assay for Monocyte Chemoattractant Protein-1 (MCP1) Biomarker Activity (AID 2283017); settings: primary human endothelial cells (HUVEC); actives raise or lower the signal
How it was run: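 Human umbilical vein endothelial cells (3C system) exposed to chemicals for 24 h; MCP-1 quantified by ELISA against the DMSO baseline with bidirectional fitting, and parallel SRB staining used to assess cytotoxicity.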

[17] = read-out: Monocyte Chemoattractant Protein-1 (MCP1), CCL2 (gene 6347); test: BSK_4H_MCP1: BioMAP Diversity Plus: 4H Assay for Monocyte Chemoattractant Protein-1 (MCP1) Biomarker Activity (AID 2283018); settings: primary human endothelial cells (HUVEC); actives raise or lower the signal
How it was run: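 Endothelial cells from umbilical vein were treated with test chemical, then after 24 h MCP-1 levels were quantified by ELISA; endpoint values came from bidirectional fitting with DMSO as baseline of activity.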

[18] = target: human Thyroid Receptor alpha (THRa1), THRA (gene 7067) (UniProt P10827); test: ATG_THRa1_TRANS: Attagene TRANS-FACTORIAL HepG2 Assay for human Thyroid Receptor alpha (THRa1) (AID 2283014; active = hit-call score of the fitted dose curve at least 0.9, where 1 is the maximum)
human Thyroid Receptor alpha (THRa1), THRA (gene 7067), sequence (P10827 whole entry, looked up, the tested form may be a part): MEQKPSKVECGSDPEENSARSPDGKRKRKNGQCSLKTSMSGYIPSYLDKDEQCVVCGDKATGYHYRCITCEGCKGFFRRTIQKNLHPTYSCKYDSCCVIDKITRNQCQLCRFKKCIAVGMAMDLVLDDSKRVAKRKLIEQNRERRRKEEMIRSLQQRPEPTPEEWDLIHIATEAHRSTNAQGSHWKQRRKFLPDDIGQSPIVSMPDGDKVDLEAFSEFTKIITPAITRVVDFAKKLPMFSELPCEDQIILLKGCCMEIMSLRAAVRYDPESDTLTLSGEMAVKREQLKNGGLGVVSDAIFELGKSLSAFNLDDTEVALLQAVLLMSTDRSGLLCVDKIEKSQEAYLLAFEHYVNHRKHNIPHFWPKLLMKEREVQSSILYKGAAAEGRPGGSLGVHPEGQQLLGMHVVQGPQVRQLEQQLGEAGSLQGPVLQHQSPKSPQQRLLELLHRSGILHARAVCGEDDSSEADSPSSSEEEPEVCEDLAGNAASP
How it was run: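 HepG2 cells transiently transfected with chimeric NR-Gal4 and GAL4-UAS reporter units, dosed 24 h. Reporter mRNA quantified by RT-PCR, fluorescent labeling, HpaI digestion and capillary electrophoresis; gain-of-signal fit versus DMSO.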

[19] = target: human RAR-related Orphan Receptor beta (RORb), RORB (gene 6096) (UniProt Q92753); test: ATG_RORb_TRANS: Attagene TRANS-FACTORIAL HepG2 Assay for human RAR-related Orphan Receptor beta (RORb) (AID 2283010; active = hit-call score of the fitted dose curve at least 0.9, where 1 is the maximum)
human RAR-related Orphan Receptor beta (RORb), RORB (gene 6096), sequence (Q92753 whole entry, looked up, the tested form may be a part): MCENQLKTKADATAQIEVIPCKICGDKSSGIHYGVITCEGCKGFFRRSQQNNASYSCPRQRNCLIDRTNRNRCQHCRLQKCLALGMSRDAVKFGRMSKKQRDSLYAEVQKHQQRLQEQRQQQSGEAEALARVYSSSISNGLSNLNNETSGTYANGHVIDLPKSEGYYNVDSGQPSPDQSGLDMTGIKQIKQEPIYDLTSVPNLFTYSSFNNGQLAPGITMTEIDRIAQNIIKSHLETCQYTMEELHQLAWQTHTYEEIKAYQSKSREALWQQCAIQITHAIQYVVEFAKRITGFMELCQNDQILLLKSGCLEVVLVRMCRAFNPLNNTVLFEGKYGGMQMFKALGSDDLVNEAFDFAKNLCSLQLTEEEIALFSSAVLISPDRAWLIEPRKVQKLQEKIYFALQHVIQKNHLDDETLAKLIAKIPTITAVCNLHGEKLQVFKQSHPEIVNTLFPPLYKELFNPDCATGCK
How it was run: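 Transfect HepG2 with multiple GAL4-UAS reporter transcription units; dose chemicals for 24 h; isolate RNA, reverse-transcribe and PCR-amplify reporter sequences; label, digest and resolve fragments by capillary electrophoresis; fit increases relative to DMSO.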

Measured: AC50

E-selectin (Homo sapiens), sequence (P16581 whole entry, looked up): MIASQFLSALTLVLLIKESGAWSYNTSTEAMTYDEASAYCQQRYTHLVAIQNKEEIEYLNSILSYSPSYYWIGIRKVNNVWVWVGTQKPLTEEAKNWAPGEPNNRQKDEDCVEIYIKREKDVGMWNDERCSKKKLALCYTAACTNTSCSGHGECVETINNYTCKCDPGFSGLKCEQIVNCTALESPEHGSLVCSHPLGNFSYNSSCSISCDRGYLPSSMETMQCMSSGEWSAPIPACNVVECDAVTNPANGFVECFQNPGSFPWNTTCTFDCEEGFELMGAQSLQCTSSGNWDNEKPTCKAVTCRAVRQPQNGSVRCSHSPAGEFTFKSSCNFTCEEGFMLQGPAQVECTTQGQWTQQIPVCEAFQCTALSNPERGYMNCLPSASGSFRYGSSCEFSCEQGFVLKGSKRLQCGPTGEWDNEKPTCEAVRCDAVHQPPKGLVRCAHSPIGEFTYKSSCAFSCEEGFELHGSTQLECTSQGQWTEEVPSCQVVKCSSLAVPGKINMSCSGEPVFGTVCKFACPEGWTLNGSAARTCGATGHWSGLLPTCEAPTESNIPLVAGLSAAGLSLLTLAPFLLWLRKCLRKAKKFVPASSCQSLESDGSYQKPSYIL

O=P(O)(O)CCCl
not listed: [18] | [19]
inactive: all other assays above

N#Cc1c[nH]cc1-c1cccc2c1OC(F)(F)O2
active: [1] 12.8 µM | [3] 20 µM | [8] 5.61 µM | [9] 19.5 µM | [13] 1.68 µM | [16] 20 µM
not listed: [6] | [7] | [11] | [19]
inactive: all other assays above

CN/C(=N\[N+](=O)[O-])NCc1cnc(Cl)s1
not listed: [6] | [9] | [11] | [12] | [13] | [19]
inactive: all other assays above

CCOc1cc(C(C)(C)C)ccc1C1COC(c2c(F)cccc2F)=N1 (stereo not drawn)
active: [1] 29.7 µM | [2] 28 µM | [3] 29 µM | [7] 3.63 µM | [8] 14.4 µM | [14] 18.9 µM | [16] 27.6 µM | [17] 18.5 µM
not listed: [18] | [19]
inactive: all other assays above

CCOc1nc(F)cc2nc(S(=O)(=O)Nc3c(Cl)cccc3Cl)nn12
active: [9] 24.6 µM | [16] 33.2 µM
not listed: [6] | [7] | [11] | [19]
inactive: all other assays above

CC(C)=CC1C(C(=O)OCc2coc(Cc3ccccc3)c2)C1(C)C (stereo not drawn)
active: [1] 12 µM | [3] 8.05 µM | [8] 10.3 µM | [9] 13.1 µM | [14] 8.92 µM | [16] 10.4 µM
not listed: [19]
inactive: all other assays above

COc1cc(OC)nc(NC(=O)NS(=O)(=O)c2ncccc2OCC(F)(F)F)n1
not listed: [6] | [7] | [11] | [18]
inactive: all other assays above

O=c1n(Cl)c(=O)n(Cl)c(=O)n1Cl
not listed: [18]
inactive: all other assays above

CN=C=S
active: [9] 50 µM | [14] 11.7 µM
not listed: [6] | [11] | [12] | [13] | [19]
inactive: all other assays above

CC(C)Oc1cccc(NC(=O)c2ccccc2C(F)(F)F)c1
active: [9] 30.9 µM | [10] 23.4 µM
inactive: all other assays above

COc1cc(Cl)c(OC)cc1Cl
not listed: [19]
inactive: all other assays above

CC(C)N1C(=O)c2ccccc2NS1(=O)=O
not listed: [6] | [7] | [11] | [18] | [19]
inactive: all other assays above

N#Cc1c(Cl)cccc1Cl
active: [10] 72.3 µM
not listed: [6] | [7] | [11] | [19]
inactive: all other assays above

COP(=S)(OC)Oc1ccc([N+](=O)[O-])c(C)c1
active: [1] 15.6 µM | [8] 25.6 µM | [9] 32.6 µM | [16] 30.8 µM
not listed: [6] | [7] | [11] | [12]
inactive: all other assays above
